40 molecules from PubChem BioAssay (NCI) can be followed below.

Each structure is given as a SMILES string. This is part of a sample that, as a whole, favours compounds with a hit. Of some 83,000 tested, about 20% had one in any assay.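 Interpretation: 100, growth as untreated; towards 0, rising growth inhibition; 0, no net growth; 0 to -100, cell death. Compounds scoring below 10 were considered active.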 Calls of active or inactive are those of the source.

The assay deals with BT-549 breast. As to the kind of experiment: NCI-60 one-dose screen, 48 h (100 = growth as untreated, 0 = no growth, -100 = all killed). Particulars: 10 µM unless noted. As for the experimental part:
Growth inhibition of the BT-549 human tumor cell line is measured as a screen for anti-cancer activity. Cells are grown in 96 well plates and exposed to the test compound for 48 hours. Compounds are tested at a single concentration, which is 10^-5 M for most compounds. The reported endpoint is percent growth (GI% or GIPRCNT), where numbers from 0 - 100% represent growth inhibition, and numbers from -100% - 0 represent cell death. For example, a value of 40 represents 60% growth inhibition. A value of 0 means no net growth occurred over the course of the experiment. A value of -40 indicates 40% of cells at the beginning of the experiment died by the end of the experiment. A value of -100 means all cells are dead at the end of the experiment.
NCI-60 Human Tumor Cell Lines Screen was performed using the standard one-dose NCI protocol, which is described in more detail at https://dtp.cancer.gov/discovery_development/nci-60/default.htm.
Compounds with GIPRCNT values below 10 were considered active. Activity score was based on GIPRCNT using the following formula: […]
Score is 0 for GIPRCNT values of 100 or above, 50 for GIPRCNT values of 0, and 100 for GIPRCNT values of -100.
Turning to `C=Cc1cnc(Nc2ccc(OC)cc2)nc1NCCCNC(=O)C1CCC1`, the growth is 26.4% (inactive).
To `CN(CCCNC(=O)CCOCCOCCOCCNC(=O)Cc1ccc2ccc3cccc4ccc1c2c34)CCCNc1cc(-c2ccc3ccccc3c2)nc2ccccc12` belongs -83.6% (active).
As for `Cc1nc2cc(O)c(O)cc2cc1Oc1ccc(NC(=O)Nc2ccc(Cl)c(Cl)c2)cc1`, the figure is 82.2% (inactive); as for `C=C(C)[C@@H]1CC[C@]2(COC(C)=O)CC[C@]3(C)[C@H](CC[C@@H]4[C@@]5(C)CCCN(C(C)=O)C(C)(C)[C@@H]5CC[C@]43C)[C@@H]12`, 88.6% (inactive).
Turning to `CS(=O)(=O)c1ccc(NC(=O)c2ccccc2)nc1`, the growth is 105% (inactive).
As for `CCOC(=O)/C=C1\S/C(=N\Nc2cc(=O)[nH]c3ccccc23)N(c2ccccc2)C1=O`, the figure is 98.4% (inactive); as for `CN(C)S(=O)(=O)Oc1ccc(-c2sc3cc(OS(=O)(=O)N(C)C)ccc3c2C(=O)c2ccc(OCCN3CCCCC3)cc2)cc1`, 79.6% (inactive); as for `COc1ccc(/C=C/C(=O)c2ccc(NC(=O)CSc3nc4c([nH]3)c(=O)n(C)c(=O)n4C)cc2)cc1OC`, 59% (inactive).
As for `CCN(CC)CCCN1C(=O)c2c(c(C)c3c(oc4ccc(O)cc43)c2C)C1=O`, the figure is 96.6% (inactive); as for `O=C1/C(=C\c2ccccn2)c2ccccc2N1c1c(Cl)cccc1Cl`, -17.7% (active).
Turning to `C=C(C)[C@@H]1CC[C@]2(C(N)=O)CC[C@]3(C)[C@H](CC[C@@H]4[C@@]5(C)CC[C@H](OCCC#N)C(C)(C)[C@@H]5CC[C@]43C)[C@@H]12`, the growth is 97.8% (inactive).
As to `O=c1cc(-c2ccccc2)[nH]c2ncc(-c3ccc(F)cc3)n12`, the growth is 64.1% (inactive).
For `Fc1cc(Nc2ccc3c(OCCCN4CCOCC4)cccc3n2)ccc1Cl`, the growth was 57.9% (inactive).
To `C=CCn1c(SCC(=O)Nc2ccc(/C(C)=N/O)cc2)nnc1-c1cc(-c2ccc(S(N)(=O)=O)cc2)nc2ccccc12` belongs 58.8% (inactive).
`O=C(/C=C(O)/C=C/c1cccc2[nH]ccc12)/C=C/c1cccc2[nH]ccc12`: the growth is 76.4% (inactive).
Take `O=C1/C(=C2\SC(=S)N(C3CC3)C2=O)SC(=S)N1C1CC1`: the growth is 97.5% (inactive).
To `S=c1nc2oc(-c3ccccc3)c(-c3ccccc3)c2c(/N=C\c2ccco2)[nH]1` belongs 103% (inactive); to `C=CN(C(=O)N1CCN(c2cc3c(cc2F)c(=O)c(C(=O)O)cn3C2CC2)CC1)c1nc(-c2ccc(OC)cc2)cs1`, 14.8% (inactive); to `S=C(c1ccc2c(c1)OCO2)N1CCN(c2cccc(Cl)c2)CC1`, 52.4% (inactive).
As for `COc1ccc(/C(C)=C(/c2ccc(OCCCN(C)C)cc2)c2ccc(OC(=O)c3ccccc3)cc2)cc1`, the growth was 87% (inactive).
To `C[C@H](CCCC(=O)NCC#CCN1CCN(C)CC1)[C@H]1CC[C@H]2[C@@H]3CC[C@@H]4CC(=O)CC[C@]4(C)[C@H]3CC[C@]12C` belongs 76.8% (inactive); to `C=C1C(=O)O[C@H]2[C@H]1CC/C(COC(=O)c1ccc(C(=O)O)s1)=C\CC[C@@]1(C)O[C@@H]21`, 42.9% (inactive).
For `N#Cc1nc(-c2ccccc2)oc1S(=O)(=O)N1CCN(c2ccc(F)cc2)CC1`, the growth is 59.7% (inactive).
As to `Cc1n[nH]c2ccc(Br)cc2c1=O`, the growth is 95.7% (inactive).
To `O=C1NC(=O)/C(=C/c2c(-c3ccccc3)nc3sc(COc4ccccc4)nn23)S1` belongs 92.8% (inactive).
To `CC1=C(C(=O)Nc2ccccc2)C(c2ccc3c(c2)OCO3)NC(=S)N1` (stereo not given) belongs 88.1% (inactive).
To `CCn1cc(CNc2ccc(C(=O)Nc3cc4cc(OC)c(OC)cc4c(C)n3)cc2)cn1` belongs 24.6% (inactive); to `Cc1nc2ccccc2c(/C=C/c2ccccc2)c1C(=O)/C=C/c1ccccc1`, 40.6% (inactive); to `Cc1ccc(S(=O)(=O)Oc2ccc3sc4cccc(NCCN(C)C)c4c(=O)c3c2)cc1`, -88.6% (active).
As for `CCNc1ccc(-c2nc3ccccc3n3cccc23)cc1`, the growth was 90.4% (inactive).
As for `COc1ccc(-c2ccc(-c3ccc(C(=N)N)nc3)s2)cc1Cl`, the figure is 77.9% (inactive).
With `O=C(CCCCCCN1CC(=O)N2[C@H](c3ccc(Cl)cc3)c3[nH]c4ccccc4c3C[C@@H]2C1=O)NO`, the growth is 74.7% (inactive).
As for `COc1ccc(C#Cc2ccc(=O)oc2-c2cc(OC)c(OC)c(OC)c2)cc1O`, the figure is 44.8% (inactive).
`CC1(C)CC[C@]2(CO)CC[C@]3(C)[C@H](CC[C@@H]4[C@@]5(C)CCCNC(C)(C)[C@@H]5CC[C@]43C)[C@H]2[C@H]1O`: the growth was 89.3% (inactive).
With `O=C(/C=C/C12c3ccccc3C(c3ccccc31)C1C(=O)NC(=O)C12)c1ccc(Br)cc1` (stereo not given), the growth is 46.1% (inactive).
In the case of `COc1ccc(C2=CC(c3cc(OC)c(OC)c(OC)c3)n3ncnc3N2)cc1` (stereo not given), the growth was 4.42% (active).
As for `Cc1cc(Nc2ccc(C(=O)N3CCCC3)cc2)nc(NCCCNc2ccnc3cc(Cl)ccc23)n1`, the figure is 84.6% (inactive); as for `Cn1cc(-c2ccc(-c3cn(C)c4ccc(Cl)cc34)[nH]2)c2cc(Cl)ccc21`, -83.7% (active).
To `N#CC1=C(N)Oc2ccc3ccccc3c2C1c1ccc([N+](=O)[O-])cc1` (stereo not given) belongs 91.7% (inactive).
To `CCCCCN(CCCCC)CC(O)c1cc(C)c2ccc3cc(C(C)C)ccc3c2c1` (stereo not given) belongs 90.5% (inactive).
